In all, about 150,000 compounds went through this assay and about 6,500 (4.3%) were called active. Another 12% or so got no clear call; they are omitted. The call rests on the fitted dose curve; in most records, active means well fitted inhibition curve with a large enough effect (not every such curve was filed as active); inconclusive means small, poorly fitted or top-dose-only effect, or another doubt; inactive means no such curve, though single readings can be large or run the other way. The list comes from a sample in which actives are over-represented; it also holds similar structures and randomly drawn compounds.
On the % scale 0 is the no-effect control and ±100 the full control effect; potency means the concentration at half of the fitted maximal effect.

Sequence of 15-hydroxyprostaglandin dehydrogenase [NAD(+)] (Homo sapiens) (P15428 whole entry, looked up): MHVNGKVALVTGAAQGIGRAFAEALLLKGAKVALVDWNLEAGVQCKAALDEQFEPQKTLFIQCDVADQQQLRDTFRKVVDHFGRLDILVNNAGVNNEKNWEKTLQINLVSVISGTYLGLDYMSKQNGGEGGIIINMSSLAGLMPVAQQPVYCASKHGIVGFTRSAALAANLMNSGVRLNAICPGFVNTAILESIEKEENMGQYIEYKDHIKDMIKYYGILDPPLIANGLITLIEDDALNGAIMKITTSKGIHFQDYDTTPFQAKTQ

This assay addresses 15-hydroxyprostaglandin dehydrogenase [NAD(+)] (Homo sapiens) (UniProt P15428). The experiment in a line: qHTS Assay for Inhibitors of HPGD (15-Hydroxyprostaglandin Dehydrogenase). Particulars: purified HPGD, NADH fluorescence kinetic, PGE2 substrate; activity change, negative = inhibition: stronger effect = lower value. An outline of the steps: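 20 nM HPGD preincubated 15 min at room temperature with compound in 50 mM Tris-HCl pH 8, 0.01% Tween 20. Started with 1 mM NAD+ and 30 uM prostaglandin E2; NADH fluorescence (360/450 nm) read 5 times over 30-s intervals, last minus first.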
(In general: qHTS replaces the single test concentration by a dilution series.)
Turning to `O=C(NNC1CC(=O)N(c2cccc(Cl)c2)C1=O)c1cccnc1` (stereo unspecified), the activity change, negative = inhibition was -13.5% (inactive). Same read-out and setting: next, `O=C(Nc1ccc(CSc2ccccc2)cc1)c1ccc(CN2CCOCC2)cc1`: -8.57% (inactive); `O=C(COc1ccccc1)N1CCc2ccccc2C1`: -7.89% (inactive). On the same count and under the same terms, next, `Cc1ccc(-n2c(Cc3cccs3)nnc2SCC(=O)OC(C)C)cc1`: -15.1% (inactive); `Cc1cccc(-n2c(N)cc(=O)nc2SC(C)C(=O)NC2CCCCC2)c1` (stereo unspecified): -19.7% (inactive). Same read-out and setting: with `CC(C)CNC(=O)COC(=O)c1ccccc1OCC(=O)Nc1ccc(Br)cc1` the figure was -5.33% (inactive); with `CCC(C)NCCOCCOc1ccc(Br)cc1C` (stereo unspecified), -6.54% (inactive). In the case of `CCOC(=O)/C=C/C(=O)OCC(=O)NC(c1ccccc1)c1ccccc1`, the activity change, negative = inhibition is -29.7% (inactive). The same measure, in the same setting: next, `Cc1nc2ccccc2n1CC(=O)N/N=C/c1cccs1`: -4.95% (inactive). Same read-out and setting: with `COc1ccccc1OCCC(=O)OCC(=O)NCc1ccccc1` the figure was -9.44% (inactive). For `Cc1ccc(OCCCC(=O)N2CCOCC2)c(C)c1`, the Potency is 20 µM (active). With `O=C1CCCC(O)=C1N=Nc1ccc2ncsc2c1`, the Potency is 31.6 µM (active). With `CCOc1ccc(S(=O)(=O)NCC2CCCO2)cc1` (stereo unspecified), the activity change, negative = inhibition was -2.22% (inactive). Turning to `O=C(CSc1nnc(SCc2ccc(Cl)cc2)s1)N/N=C/c1ccccc1Cl`, the activity change, negative = inhibition is -3.98% (inactive). In the case of `CSCCC(NC(=O)COc1ccccc1)C(=O)Nc1ccc(C)cc1` (stereo unspecified), the activity change, negative = inhibition is -0.719% (inactive). Same read-out and setting: next, `CCCCC/C=C\C/C=C\C/C=C\CCCCC(=O)NCC(=O)O`: -3.51% (inactive). On the same count and under the same terms, next, `O=c1c2ccccc2oc2nc(C3CCCCC3)n(Cc3ccco3)c(=O)c12`: -6.04% (inactive); `CCOc1ccc(S(=O)(=O)N(CC(=O)NCC(F)(F)F)Cc2ccco2)cc1`: -11.9% (inactive).

For `CC(Cc1cccs1)NC(=O)c1cccc(Cl)c1` (stereo unspecified), the Potency is 7.94 µM (active).

For the compound `CCCCCCC(=O)N(O)C1CC(=O)N(c2ccccc2)C1=O` (stereo unspecified), the Potency is 15.8 µM (active). Turning to `O=C(Cc1ccc2c(c1)CCCC2)Nc1ccccc1Cl`, the Potency was 3.16 µM (active).

Consider `Cc1nn(-c2ccccc2)c2sc(C(=O)N(Cc3ccco3)C(C)C(=O)NC(C)(C)C)cc12` (stereo unspecified), for which the activity change, negative = inhibition is -12.4% (inactive). Turning to `CCC1C=C(c2ccccc2)C=CN=C1N(CC)CC` (stereo unspecified), the activity change, negative = inhibition is -4.96% (inactive). Still for that read-out and setting: next, `O=C(c1ccccc1)c1ccc(OC(=O)N2CCCC2)cc1`: -20% (inactive). As for `CCCCN(CC)C(=O)c1ccc2c(c1)OCO2`, the Potency is 12.6 µM (active). `N#Cc1ccccc1-n1c(N)c(C(=O)N2CCCC2)sc1=S`: the Potency is 25.1 µM (active). The same measure, in the same setting: with `Cc1ccc2nc(SCc3nnc(-c4ccccc4[N+](=O)[O-])o3)c(C#N)cc2c1` the figure was 1 µM (active).

Take `N#Cc1ccsc1NC(=O)CN1CCCCC1`: the activity change, negative = inhibition was -11.5% (inactive). Consider `Cc1cc(C)nc(NC(=O)c2cccc([N+](=O)[O-])c2)c1`, for which the activity change, negative = inhibition was -3.35% (inactive). Still for that read-out and setting: with `Cc1c(NC(=O)CCCOc2ccccc2)cccc1[N+](=O)[O-]` the figure was -12.9% (inactive); with `NC1CCN(O)C1=O` (stereo unspecified), -4.5% (inactive). The same measure, in the same setting: with `O=c1cc(O)nc(SCc2ccccc2Cl)[nH]1` the figure was -21.6% (inactive); with `CNC(=O)/C(C#N)=C/c1c(F)cccc1Cl`, -9.42% (inactive).

As to `Cc1ccc(C(=O)c2c(NC(=O)c3ccncc3)sc3c2CCCC3)cc1`, the activity change, negative = inhibition is -22.2% (inactive). Regarding `CC(C)CC(=O)NC(=S)Nc1cc(C(=O)O)ccc1Cl`, the activity change, negative = inhibition was -13.5% (inactive). The same measure, in the same setting: with `CN(C)/C=C/C(=O)c1ccccc1F` the figure was -27.4% (inactive). With `N#CC1=C(N)Oc2cc(O)ccc2C1C1CCCCC1` (stereo unspecified), the activity change, negative = inhibition is -8.6% (inactive).

In the case of `c1ccc2c(c1)CSc1sccc1C2=C1CCNCC1`, the activity change, negative = inhibition was -1.18% (inactive). Turning to `CC(NC(=S)Nc1ccccc1)C1COc2ccccc2O1` (stereo unspecified), the activity change, negative = inhibition was -1.93% (inactive). Regarding `CCOC(=O)C1=C(C)Nc2sc(C(=O)c3ccc(Br)cc3)c(N)c2C1c1ccc(C(=O)OC)cc1` (stereo unspecified), the activity change, negative = inhibition was -7.23% (inactive).

Turning to `CC(=O)Oc1ccc(C(=O)Nc2nccs2)cc1`, the activity change, negative = inhibition is -13.6% (inactive). The same measure, in the same setting: with `C/C(Cc1ccccc1)=N\NC(=O)CNC(=O)c1cccc(Br)c1` the figure was -6.55% (inactive). As to `Nc1ccc(Oc2ccc(Cl)cc2)cc1`, the activity change, negative = inhibition is -8.65% (inactive).

Take `Nc1ccc(-c2sc(N)nc2-c2ccccc2)cc1`: the activity change, negative = inhibition was -11% (inactive). Same read-out and setting: next, `CCOC(=O)CNC(=O)/C=C/c1c(Cl)cccc1Cl`: -4.86% (inactive). On the same count and under the same terms, next, `CCN(C(=O)COC(=O)c1c(NC(C)=O)sc(C)c1C)C1CCS(=O)(=O)C1` (stereo unspecified): -23.1% (inactive). Turning to `COc1ccc(-n2c(=S)[nH]c3sc4c(c3c2=O)CCc2ccccc2-4)cc1`, the Potency was 12.6 µM (active). With `COc1cc(NC(=O)c2ccccc2NS(=O)(=O)c2ccc(Cl)s2)cc(OC)c1`, the activity change, negative = inhibition is -5.94% (inactive). Still for that read-out and setting: next, `CSc1ccc(CCNC(=O)C2CCN(c3nnc(-n4cccc4)s3)CC2)cc1`: 2.14% (inactive). On the same count and under the same terms, next, `Cc1cc(C)c(C#N)c(SCC(=O)NN2CC(=O)N(c3ccccc3F)CC2=O)n1`: -14% (inactive); `C/C(=N\NC(=O)CCn1nc(C)cc1C)C(C)(C)C`: -2.63% (inactive); `CCOC(=O)C1=NO[C@@]2(C=C(Br)C(=O)[C@H]3O[C@H]32)C1`: -23% (inactive).

For `COC(=O)c1ccc(NC(=O)CSc2nnc(CNc3ccc(OC)cc3)n2C)cc1`, the activity change, negative = inhibition was -6.05% (inactive). `CCn1cc(/C=C2/SC(=S)NC2=O)c(C)n1`: the Potency is 17.8 µM (active). `Cc1ccc(-c2c(C)n([O-])c3c([n+]2=O)CCC3)cc1`: the activity change, negative = inhibition is -24.7% (inactive). Same read-out and setting: with `Cc1cccc(Nc2ccccc2C(=O)NCc2ccco2)c1C` the figure was -6.4% (inactive).

The values are drawn from PubChem BioAssay AID894 (National Center for Advancing Translational Sciences (NCATS), 2007).
